Data: PMC7862700, “An all-to-all approach to the identification of sequence-specific readers for epigenetic DNA modifications on cytosine”

Columns and labels:
Test in all cases: DAPPL (digital affinity profiling via proximity ligation, sequencing); 10 mM Tris-HCl pH 7.5, 50 mM NaCl, 1 mM DTT, 4% glycerol, room temperature, 30 min; GST-TFs on glutathione beads, 16-mer random dsDNA library, 0.1% formaldehyde crosslink after washing; high values mean tight binding
[1] = molecular target: ELF1 (Homo sapiens, UniProt P32519 1-619); details: protein: recombinant; tags: N-terminal GST; dsDNA, one strand shown
Outline: (§1)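 Binding signal is each hexamer's read frequency for a factor divided by its frequency in the tag-only sample. The factors were GST-fused human transcription factors from yeast, captured on glutathione beads, DNA-barcoded and pooled with that sample. Pools were incubated with 200 nmole of a random double-stranded 16-mer DNA library in Tris/NaCl/DTT/glycerol buffer at room temperature for 30 min, then washed, crosslinked with 0.1% formaldehyde, proximity-ligated with BsaI/T4 ligase (1 h, 37 °C), PCR-amplified and sequenced on an Illumina NextSeq500.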

[2] = molecular target: T1, ELK3 (Homo sapiens, UniProt P41970 1-407); details: protein: recombinant; tags: N-terminal GST; dsDNA, one strand shown
T1 sequence: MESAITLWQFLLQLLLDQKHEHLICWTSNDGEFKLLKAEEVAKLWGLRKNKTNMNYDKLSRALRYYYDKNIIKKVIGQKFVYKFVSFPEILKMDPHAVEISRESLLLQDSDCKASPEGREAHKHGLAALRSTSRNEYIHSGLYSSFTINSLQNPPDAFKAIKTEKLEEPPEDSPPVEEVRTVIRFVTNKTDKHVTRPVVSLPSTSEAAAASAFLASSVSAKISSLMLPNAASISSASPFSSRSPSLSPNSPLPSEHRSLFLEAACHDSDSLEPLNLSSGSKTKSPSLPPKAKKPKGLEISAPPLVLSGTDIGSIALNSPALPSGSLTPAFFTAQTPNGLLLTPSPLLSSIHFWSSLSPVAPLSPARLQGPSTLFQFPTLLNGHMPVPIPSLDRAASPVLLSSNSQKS
Outline: as §1

[3] = molecular target: HSF1 (Homo sapiens, UniProt Q00613 1-529); details: protein: recombinant; tags: N-terminal GST; chain copies: 3; dsDNA, one strand shown
Outline: as §1

[4] = molecular target: T2, ELK4 (Homo sapiens, UniProt P28324-2 1-405); details: protein: recombinant; tags: N-terminal GST; dsDNA, one strand shown
T2 sequence: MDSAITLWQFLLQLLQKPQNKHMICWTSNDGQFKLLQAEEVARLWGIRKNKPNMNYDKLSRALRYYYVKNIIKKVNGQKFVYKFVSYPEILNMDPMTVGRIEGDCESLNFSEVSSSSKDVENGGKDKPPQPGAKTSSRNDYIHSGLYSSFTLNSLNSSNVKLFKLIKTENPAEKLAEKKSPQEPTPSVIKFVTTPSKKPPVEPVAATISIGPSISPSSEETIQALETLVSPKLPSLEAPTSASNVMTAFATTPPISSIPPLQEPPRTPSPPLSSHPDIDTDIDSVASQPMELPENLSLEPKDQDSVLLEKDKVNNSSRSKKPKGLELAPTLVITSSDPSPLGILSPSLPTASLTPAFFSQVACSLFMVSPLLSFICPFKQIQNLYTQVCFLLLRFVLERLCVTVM
Outline: as §1

[5] = molecular target: T3, ELF3 (Homo sapiens, UniProt P78545 1-371); details: protein: recombinant; tags: N-terminal GST; dsDNA, one strand shown
T3 sequence: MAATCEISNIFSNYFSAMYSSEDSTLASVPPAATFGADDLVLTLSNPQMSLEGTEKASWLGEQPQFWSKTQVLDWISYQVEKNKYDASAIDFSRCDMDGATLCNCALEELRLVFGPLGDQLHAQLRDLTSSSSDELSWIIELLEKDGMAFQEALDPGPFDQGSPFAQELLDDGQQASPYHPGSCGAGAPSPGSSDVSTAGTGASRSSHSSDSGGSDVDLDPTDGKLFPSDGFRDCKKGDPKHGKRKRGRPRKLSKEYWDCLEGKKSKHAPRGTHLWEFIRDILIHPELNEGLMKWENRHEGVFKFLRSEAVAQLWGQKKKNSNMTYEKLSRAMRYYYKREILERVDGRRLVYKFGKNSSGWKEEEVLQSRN
Outline: as §1

[6] = molecular target: CRX (Homo sapiens, UniProt O43186 1-299); details: protein: recombinant; tags: N-terminal GST; dsDNA, one strand shown
Outline: as §1

[7] = molecular target: T4, ERF (Homo sapiens, UniProt P50548 1-548); details: protein: recombinant; tags: N-terminal GST; dsDNA, one strand shown
T4 sequence: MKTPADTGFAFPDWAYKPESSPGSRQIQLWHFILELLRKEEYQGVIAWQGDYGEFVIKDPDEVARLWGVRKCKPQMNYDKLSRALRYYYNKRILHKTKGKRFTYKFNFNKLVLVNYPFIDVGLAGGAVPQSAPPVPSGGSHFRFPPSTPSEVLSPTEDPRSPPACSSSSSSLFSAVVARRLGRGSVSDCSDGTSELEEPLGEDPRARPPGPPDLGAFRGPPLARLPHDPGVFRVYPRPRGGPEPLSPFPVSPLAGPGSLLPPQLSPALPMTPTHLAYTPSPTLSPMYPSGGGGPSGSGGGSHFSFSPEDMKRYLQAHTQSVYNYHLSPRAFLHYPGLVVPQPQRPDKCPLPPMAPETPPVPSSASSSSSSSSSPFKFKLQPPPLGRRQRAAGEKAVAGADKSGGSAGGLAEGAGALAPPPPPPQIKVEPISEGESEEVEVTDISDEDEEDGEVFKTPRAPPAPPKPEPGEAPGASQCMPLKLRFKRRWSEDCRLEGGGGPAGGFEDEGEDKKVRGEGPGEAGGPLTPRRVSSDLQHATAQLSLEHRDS
Outline: as §1

[8] = molecular target: T5, ETV3L (Homo sapiens, UniProt Q6ZN32 1-361); details: protein: recombinant; tags: N-terminal GST; dsDNA, one strand shown
T5 sequence: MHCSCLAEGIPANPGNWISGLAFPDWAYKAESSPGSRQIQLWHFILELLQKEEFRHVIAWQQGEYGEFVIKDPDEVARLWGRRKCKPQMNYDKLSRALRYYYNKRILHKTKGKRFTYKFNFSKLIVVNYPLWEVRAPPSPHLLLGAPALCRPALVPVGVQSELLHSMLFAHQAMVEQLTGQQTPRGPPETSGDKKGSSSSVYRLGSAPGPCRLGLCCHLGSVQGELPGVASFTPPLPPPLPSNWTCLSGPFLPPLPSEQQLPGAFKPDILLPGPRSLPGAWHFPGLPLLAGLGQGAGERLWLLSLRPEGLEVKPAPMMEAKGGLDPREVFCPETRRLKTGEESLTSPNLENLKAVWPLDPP
Outline: as §1

[9] = molecular target: T6, ETV7 (Homo sapiens, UniProt Q9Y603 1-341); details: protein: recombinant; tags: N-terminal GST; dsDNA, one strand shown
T6 sequence: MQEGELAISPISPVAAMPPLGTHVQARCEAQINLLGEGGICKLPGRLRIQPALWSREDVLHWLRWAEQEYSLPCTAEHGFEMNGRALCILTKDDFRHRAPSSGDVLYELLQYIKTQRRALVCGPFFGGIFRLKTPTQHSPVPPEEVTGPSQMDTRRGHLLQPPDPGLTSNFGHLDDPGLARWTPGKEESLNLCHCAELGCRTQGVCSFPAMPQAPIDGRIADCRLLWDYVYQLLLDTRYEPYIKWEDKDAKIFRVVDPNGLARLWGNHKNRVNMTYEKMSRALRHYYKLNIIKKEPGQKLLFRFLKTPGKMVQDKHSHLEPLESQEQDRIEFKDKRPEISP
Outline: as §1

Sequence of ELF1 (P32519 whole entry, the tested form may be a part): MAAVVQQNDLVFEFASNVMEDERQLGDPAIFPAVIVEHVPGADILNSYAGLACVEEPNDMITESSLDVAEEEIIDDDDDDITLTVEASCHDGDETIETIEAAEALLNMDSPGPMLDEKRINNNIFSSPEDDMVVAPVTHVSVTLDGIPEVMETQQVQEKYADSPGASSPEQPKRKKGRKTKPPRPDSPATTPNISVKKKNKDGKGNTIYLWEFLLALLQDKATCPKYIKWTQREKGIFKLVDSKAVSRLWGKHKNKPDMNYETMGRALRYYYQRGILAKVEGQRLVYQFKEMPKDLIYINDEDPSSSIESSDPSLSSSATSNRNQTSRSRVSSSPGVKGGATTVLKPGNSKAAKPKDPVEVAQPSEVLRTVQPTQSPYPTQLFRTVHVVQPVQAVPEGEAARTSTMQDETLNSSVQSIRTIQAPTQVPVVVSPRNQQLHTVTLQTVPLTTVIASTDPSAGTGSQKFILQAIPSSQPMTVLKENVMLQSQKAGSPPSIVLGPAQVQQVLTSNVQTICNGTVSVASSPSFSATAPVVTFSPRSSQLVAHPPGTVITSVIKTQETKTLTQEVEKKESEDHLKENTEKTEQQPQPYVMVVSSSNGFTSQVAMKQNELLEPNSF
Sequence of CRX (O43186 whole entry): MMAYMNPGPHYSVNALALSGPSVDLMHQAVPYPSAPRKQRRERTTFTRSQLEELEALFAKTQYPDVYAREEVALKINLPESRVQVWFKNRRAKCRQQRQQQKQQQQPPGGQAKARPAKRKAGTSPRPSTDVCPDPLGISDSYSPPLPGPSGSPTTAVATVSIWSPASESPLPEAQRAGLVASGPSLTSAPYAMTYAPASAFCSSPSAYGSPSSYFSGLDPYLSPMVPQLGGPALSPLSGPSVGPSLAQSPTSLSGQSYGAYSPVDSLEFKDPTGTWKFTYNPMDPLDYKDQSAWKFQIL
Sequence of HSF1 (Q00613 whole entry): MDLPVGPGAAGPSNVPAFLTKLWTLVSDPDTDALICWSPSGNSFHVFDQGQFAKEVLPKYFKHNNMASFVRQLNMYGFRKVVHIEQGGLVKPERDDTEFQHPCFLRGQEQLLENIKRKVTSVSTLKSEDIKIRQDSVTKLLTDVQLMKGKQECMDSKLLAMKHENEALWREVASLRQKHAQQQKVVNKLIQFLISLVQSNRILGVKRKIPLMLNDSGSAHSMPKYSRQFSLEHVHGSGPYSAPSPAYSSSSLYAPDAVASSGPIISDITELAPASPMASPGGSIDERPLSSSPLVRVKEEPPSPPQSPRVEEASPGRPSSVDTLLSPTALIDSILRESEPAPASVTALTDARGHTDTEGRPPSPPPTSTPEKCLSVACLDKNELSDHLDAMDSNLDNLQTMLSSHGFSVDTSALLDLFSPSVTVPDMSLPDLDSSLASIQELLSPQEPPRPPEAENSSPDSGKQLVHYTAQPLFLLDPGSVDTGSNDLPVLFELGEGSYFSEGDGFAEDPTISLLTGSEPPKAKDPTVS

GATCAT
binding signal [1]: 1.01 fold enrichment (6-mer frequency, TF over GST control) | binding signal [2]: 1.1 fold enrichment (6-mer frequency, TF over GST control) | binding signal [3]: 1.3 fold enrichment (6-mer frequency, TF over GST control) | binding signal [4]: 1.07 fold enrichment (6-mer frequency, TF over GST control) | binding signal [5]: 1.05 fold enrichment (6-mer frequency, TF over GST control) | binding signal [6]: 1.48 fold enrichment (6-mer frequency, TF over GST control) | binding signal [7]: 1.09 fold enrichment (6-mer frequency, TF over GST control) | binding signal [8]: 1 fold enrichment (6-mer frequency, TF over GST control) | binding signal [9]: 1.04 fold enrichment (6-mer frequency, TF over GST control)
